Source: article PMC11006913
Substitutions are numbered along the chain they refer to.

Experiments:
Experiment in all cases: PBM; 200 nM protein, PBS
Details in all cases: dsDNA, one strand shown
[1] = target: HOXB9 (Homo sapiens, UniProt P17482 171-250, T197M)
[2] = target: HOXC9 (Homo sapiens, UniProt P31274 178-260, K195R)
[3] = target: T1, VENTX (Homo sapiens, UniProt O95231 78-163)
T1 sequence: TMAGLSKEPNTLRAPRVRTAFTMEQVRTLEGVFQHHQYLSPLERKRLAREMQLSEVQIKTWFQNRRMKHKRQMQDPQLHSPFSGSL

[4] = target: T2, PAX4 (Homo sapiens, UniProt O43316 9-242, R200K)
T2 sequence: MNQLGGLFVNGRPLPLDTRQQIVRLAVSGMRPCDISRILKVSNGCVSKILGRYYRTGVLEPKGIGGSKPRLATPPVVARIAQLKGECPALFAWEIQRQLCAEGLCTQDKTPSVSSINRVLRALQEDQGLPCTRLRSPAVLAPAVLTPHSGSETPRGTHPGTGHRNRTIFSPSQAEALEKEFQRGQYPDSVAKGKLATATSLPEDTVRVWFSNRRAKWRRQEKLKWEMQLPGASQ

[5] = target: T3, VENTX (Homo sapiens, UniProt O95231 78-163, Y115F)
T3 sequence: T1 sequence with Y38F

[6] = target: T4, PAX4 (Homo sapiens, UniProt O43316 9-242)
T4 sequence: T2 sequence with K192R

[7] = target: HOXB9 (Homo sapiens, UniProt P17482 171-250)
[8] = target: T5, PAX4 (Homo sapiens, UniProt O43316 9-242, R200Q)
T5 sequence: T2 sequence with K192Q

[9] = target: HOXC9 (Homo sapiens, UniProt P31274 178-260, R193K)
[10] = target: HOXA2 (Homo sapiens, UniProt O43364 129-215, R185K)
[11] = target: T6, PAX4 (Homo sapiens, UniProt O43316 9-242, F177V)
T6 sequence: T2 sequence with F169V, K192R

[12] = target: HOXC10 (Homo sapiens, UniProt Q9NYD6 254-340, K271E)
[13] = target: T7, PAX4 (Homo sapiens, UniProt O43316 9-242, F177Y)
T7 sequence: T2 sequence with F169Y, K192R

[14] = target: VAX1 (Homo sapiens, UniProt Q5SQQ9 86-172)
[15] = target: HOXB9 (Homo sapiens, UniProt P17482 171-250, R186Q)
[16] = target: HOXC9 (Homo sapiens, UniProt P31274 178-260, R222W)
[17] = target: T8, PAX4 (Homo sapiens, UniProt O43316 9-242, R227W)
T8 sequence: T2 sequence with K192R, R219W

[18] = target: HOXA2 (Homo sapiens, UniProt O43364 129-215, Y150S)
[19] = target: HOXA2 (Homo sapiens, UniProt O43364 129-215)
[20] = target: NKX2-5 (Homo sapiens, UniProt P52952 125-210, R139K)
Sequence of NKX2-5 (P52952 125-210 R139K): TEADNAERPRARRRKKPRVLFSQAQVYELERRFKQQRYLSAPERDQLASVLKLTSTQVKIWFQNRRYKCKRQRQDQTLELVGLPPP

Sequence of HOXC9 (Homo sapiens, UniProt P31274 178-260, R222W) (P31274 178-260 R222W): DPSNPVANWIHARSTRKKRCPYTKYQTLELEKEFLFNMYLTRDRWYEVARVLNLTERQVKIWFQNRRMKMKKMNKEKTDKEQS
Sequence of HOXC9 (Homo sapiens, UniProt P31274 178-260, K195R) (P31274 178-260 K195R): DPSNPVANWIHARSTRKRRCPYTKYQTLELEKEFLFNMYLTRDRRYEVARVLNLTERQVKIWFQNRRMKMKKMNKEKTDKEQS
Sequence of HOXA2 (Homo sapiens, UniProt O43364 129-215, R185K) (O43364 129-215 R185K): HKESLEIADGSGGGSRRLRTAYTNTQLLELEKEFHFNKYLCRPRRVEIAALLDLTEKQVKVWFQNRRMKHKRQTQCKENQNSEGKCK
Sequence of HOXC10 (Q9NYD6 254-340 K271E): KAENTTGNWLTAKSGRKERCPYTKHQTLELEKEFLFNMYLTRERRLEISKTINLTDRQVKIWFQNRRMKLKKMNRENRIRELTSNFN
Sequence of HOXA2 (Homo sapiens, UniProt O43364 129-215, Y150S) (O43364 129-215 Y150S): as the sequence (O43364 129-215 R185K) above, with Y22S, K57R counted along it
Sequence of HOXB9 (Homo sapiens, UniProt P17482 171-250, R186Q) (P17482 171-250 R186Q): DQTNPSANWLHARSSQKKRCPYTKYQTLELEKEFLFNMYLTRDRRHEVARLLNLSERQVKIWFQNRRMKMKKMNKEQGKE
Sequence of HOXB9 (Homo sapiens, UniProt P17482 171-250) (P17482 171-250): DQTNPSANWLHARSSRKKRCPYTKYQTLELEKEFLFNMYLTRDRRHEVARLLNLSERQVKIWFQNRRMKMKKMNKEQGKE
Sequence of VAX1 (Q5SQQ9 86-172): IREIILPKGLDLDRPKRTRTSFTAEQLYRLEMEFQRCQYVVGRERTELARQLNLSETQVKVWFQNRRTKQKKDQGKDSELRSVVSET
Sequence of HOXA2 (Homo sapiens, UniProt O43364 129-215) (O43364 129-215): as the sequence (O43364 129-215 R185K) above, with K57R counted along it
Sequence of HOXC9 (Homo sapiens, UniProt P31274 178-260, R193K) (P31274 178-260 R193K): as the sequence (P31274 178-260 R222W) above, with R16K, W45R counted along it
Sequence of HOXB9 (Homo sapiens, UniProt P17482 171-250, T197M) (P17482 171-250 T197M): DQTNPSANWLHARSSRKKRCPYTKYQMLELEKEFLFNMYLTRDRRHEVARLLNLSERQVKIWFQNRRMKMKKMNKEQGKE

Sequence | binding signal [1] | binding signal [2] | binding signal [3] | binding signal [4] | binding signal [5] | binding signal [6] | binding signal [7] | binding signal [8] | binding signal [9] | binding signal [10] | binding signal [11] | binding signal [12] | binding signal [13] | binding signal [14] | binding signal [15] | binding signal [16] | binding signal [17] | binding signal [18] | binding signal [19] | binding signal [20]
AGTAATTA | 10.6 upbm affinity estimate (log intensity, higher = more binding, comparable within an allelic series) | 13.1 upbm affinity estimate (log intensity, higher = more binding, comparable within an allelic series) | 13 upbm affinity estimate (log intensity, higher = more binding, comparable within an allelic series) | 11.9 upbm affinity estimate (log intensity, higher = more binding, comparable within an allelic series) | 12.6 upbm affinity estimate (log intensity, higher = more binding, comparable within an allelic series) | 12.5 upbm affinity estimate (log intensity, higher = more binding, comparable within an allelic series) | 12.3 upbm affinity estimate (log intensity, higher = more binding, comparable within an allelic series) | 12.3 upbm affinity estimate (log intensity, higher = more binding, comparable within an allelic series) | 13 upbm affinity estimate (log intensity, higher = more binding, comparable within an allelic series) | 14 upbm affinity estimate (log intensity, higher = more binding, comparable within an allelic series) | 10.7 upbm affinity estimate (log intensity, higher = more binding, comparable within an allelic series) | 12.5 upbm affinity estimate (log intensity, higher = more binding, comparable within an allelic series) | 11.1 upbm affinity estimate (log intensity, higher = more binding, comparable within an allelic series) | 13.8 upbm affinity estimate (log intensity, higher = more binding, comparable within an allelic series) | 12.1 upbm affinity estimate (log intensity, higher = more binding, comparable within an allelic series) | 11.1 upbm affinity estimate (log intensity, higher = more binding, comparable within an allelic series) | 11.1 upbm affinity estimate (log intensity, higher = more binding, comparable within an allelic series) | 11.1 upbm affinity estimate (log intensity, higher = more binding, comparable within an allelic series) | 13.3 upbm affinity estimate (log intensity, higher = more binding, comparable within an allelic series) | –
GTTAATTA | 10.3 upbm affinity estimate (log intensity, higher = more binding, comparable within an allelic series) | 12.9 upbm affinity estimate (log intensity, higher = more binding, comparable within an allelic series) | 13 upbm affinity estimate (log intensity, higher = more binding, comparable within an allelic series) | 12.1 upbm affinity estimate (log intensity, higher = more binding, comparable within an allelic series) | 12.3 upbm affinity estimate (log intensity, higher = more binding, comparable within an allelic series) | 12.7 upbm affinity estimate (log intensity, higher = more binding, comparable within an allelic series) | 12 upbm affinity estimate (log intensity, higher = more binding, comparable within an allelic series) | 12.5 upbm affinity estimate (log intensity, higher = more binding, comparable within an allelic series) | 12.8 upbm affinity estimate (log intensity, higher = more binding, comparable within an allelic series) | 13.8 upbm affinity estimate (log intensity, higher = more binding, comparable within an allelic series) | 10.9 upbm affinity estimate (log intensity, higher = more binding, comparable within an allelic series) | 12.3 upbm affinity estimate (log intensity, higher = more binding, comparable within an allelic series) | 11.4 upbm affinity estimate (log intensity, higher = more binding, comparable within an allelic series) | 13.8 upbm affinity estimate (log intensity, higher = more binding, comparable within an allelic series) | 11.8 upbm affinity estimate (log intensity, higher = more binding, comparable within an allelic series) | 11.1 upbm affinity estimate (log intensity, higher = more binding, comparable within an allelic series) | 11.3 upbm affinity estimate (log intensity, higher = more binding, comparable within an allelic series) | 10.9 upbm affinity estimate (log intensity, higher = more binding, comparable within an allelic series) | 13.2 upbm affinity estimate (log intensity, higher = more binding, comparable within an allelic series) | –
CTAATTAA | 10.2 upbm affinity estimate (log intensity, higher = more binding, comparable within an allelic series) | 12.7 upbm affinity estimate (log intensity, higher = more binding, comparable within an allelic series) | 13.1 upbm affinity estimate (log intensity, higher = more binding, comparable within an allelic series) | 12.3 upbm affinity estimate (log intensity, higher = more binding, comparable within an allelic series) | 12.4 upbm affinity estimate (log intensity, higher = more binding, comparable within an allelic series) | 12.9 upbm affinity estimate (log intensity, higher = more binding, comparable within an allelic series) | 11.8 upbm affinity estimate (log intensity, higher = more binding, comparable within an allelic series) | 12.9 upbm affinity estimate (log intensity, higher = more binding, comparable within an allelic series) | 12.6 upbm affinity estimate (log intensity, higher = more binding, comparable within an allelic series) | 13.8 upbm affinity estimate (log intensity, higher = more binding, comparable within an allelic series) | 11.2 upbm affinity estimate (log intensity, higher = more binding, comparable within an allelic series) | 12.3 upbm affinity estimate (log intensity, higher = more binding, comparable within an allelic series) | 11.7 upbm affinity estimate (log intensity, higher = more binding, comparable within an allelic series) | 13.7 upbm affinity estimate (log intensity, higher = more binding, comparable within an allelic series) | 11.6 upbm affinity estimate (log intensity, higher = more binding, comparable within an allelic series) | 11.2 upbm affinity estimate (log intensity, higher = more binding, comparable within an allelic series) | 11.5 upbm affinity estimate (log intensity, higher = more binding, comparable within an allelic series) | 11 upbm affinity estimate (log intensity, higher = more binding, comparable within an allelic series) | 13 upbm affinity estimate (log intensity, higher = more binding, comparable within an allelic series) | –
CTGATCAG | – | – | – | – | – | – | – | – | – | – | – | – | – | – | – | – | – | – | – | 8.97 upbm affinity estimate (log intensity, higher = more binding, comparable within an allelic series)
GTAATTAC | 10.6 upbm affinity estimate (log intensity, higher = more binding, comparable within an allelic series) | 13.1 upbm affinity estimate (log intensity, higher = more binding, comparable within an allelic series) | 12.9 upbm affinity estimate (log intensity, higher = more binding, comparable within an allelic series) | 12 upbm affinity estimate (log intensity, higher = more binding, comparable within an allelic series) | 12.4 upbm affinity estimate (log intensity, higher = more binding, comparable within an allelic series) | 12.5 upbm affinity estimate (log intensity, higher = more binding, comparable within an allelic series) | 12.3 upbm affinity estimate (log intensity, higher = more binding, comparable within an allelic series) | 12.5 upbm affinity estimate (log intensity, higher = more binding, comparable within an allelic series) | 13.2 upbm affinity estimate (log intensity, higher = more binding, comparable within an allelic series) | 14.3 upbm affinity estimate (log intensity, higher = more binding, comparable within an allelic series) | 10.6 upbm affinity estimate (log intensity, higher = more binding, comparable within an allelic series) | 12.6 upbm affinity estimate (log intensity, higher = more binding, comparable within an allelic series) | 11.1 upbm affinity estimate (log intensity, higher = more binding, comparable within an allelic series) | 13.9 upbm affinity estimate (log intensity, higher = more binding, comparable within an allelic series) | 12.1 upbm affinity estimate (log intensity, higher = more binding, comparable within an allelic series) | 11 upbm affinity estimate (log intensity, higher = more binding, comparable within an allelic series) | 11 upbm affinity estimate (log intensity, higher = more binding, comparable within an allelic series) | 11.2 upbm affinity estimate (log intensity, higher = more binding, comparable within an allelic series) | 13.4 upbm affinity estimate (log intensity, higher = more binding, comparable within an allelic series) | –
CGTAATTA | 10.2 upbm affinity estimate (log intensity, higher = more binding, comparable within an allelic series) | 12.7 upbm affinity estimate (log intensity, higher = more binding, comparable within an allelic series) | 12.7 upbm affinity estimate (log intensity, higher = more binding, comparable within an allelic series) | 11.9 upbm affinity estimate (log intensity, higher = more binding, comparable within an allelic series) | 12.3 upbm affinity estimate (log intensity, higher = more binding, comparable within an allelic series) | 12.4 upbm affinity estimate (log intensity, higher = more binding, comparable within an allelic series) | 11.9 upbm affinity estimate (log intensity, higher = more binding, comparable within an allelic series) | 12.3 upbm affinity estimate (log intensity, higher = more binding, comparable within an allelic series) | 12.7 upbm affinity estimate (log intensity, higher = more binding, comparable within an allelic series) | 14 upbm affinity estimate (log intensity, higher = more binding, comparable within an allelic series) | 10.7 upbm affinity estimate (log intensity, higher = more binding, comparable within an allelic series) | 12.3 upbm affinity estimate (log intensity, higher = more binding, comparable within an allelic series) | 11.1 upbm affinity estimate (log intensity, higher = more binding, comparable within an allelic series) | 13.6 upbm affinity estimate (log intensity, higher = more binding, comparable within an allelic series) | 11.7 upbm affinity estimate (log intensity, higher = more binding, comparable within an allelic series) | 10.9 upbm affinity estimate (log intensity, higher = more binding, comparable within an allelic series) | 11.1 upbm affinity estimate (log intensity, higher = more binding, comparable within an allelic series) | 11 upbm affinity estimate (log intensity, higher = more binding, comparable within an allelic series) | 13.2 upbm affinity estimate (log intensity, higher = more binding, comparable within an allelic series) | –
CTCTTATC | – | – | – | – | – | – | – | – | – | – | – | – | – | – | – | – | – | – | – | 11.5 upbm affinity estimate (log intensity, higher = more binding, comparable within an allelic series)
GCTAATTA | 10.2 upbm affinity estimate (log intensity, higher = more binding, comparable within an allelic series) | 12.5 upbm affinity estimate (log intensity, higher = more binding, comparable within an allelic series) | 13.5 upbm affinity estimate (log intensity, higher = more binding, comparable within an allelic series) | 12.3 upbm affinity estimate (log intensity, higher = more binding, comparable within an allelic series) | 12.8 upbm affinity estimate (log intensity, higher = more binding, comparable within an allelic series) | 12.9 upbm affinity estimate (log intensity, higher = more binding, comparable within an allelic series) | 11.8 upbm affinity estimate (log intensity, higher = more binding, comparable within an allelic series) | 12.9 upbm affinity estimate (log intensity, higher = more binding, comparable within an allelic series) | 12.5 upbm affinity estimate (log intensity, higher = more binding, comparable within an allelic series) | 14.1 upbm affinity estimate (log intensity, higher = more binding, comparable within an allelic series) | 10.9 upbm affinity estimate (log intensity, higher = more binding, comparable within an allelic series) | 12.1 upbm affinity estimate (log intensity, higher = more binding, comparable within an allelic series) | 11.4 upbm affinity estimate (log intensity, higher = more binding, comparable within an allelic series) | 14 upbm affinity estimate (log intensity, higher = more binding, comparable within an allelic series) | 11.5 upbm affinity estimate (log intensity, higher = more binding, comparable within an allelic series) | 10.9 upbm affinity estimate (log intensity, higher = more binding, comparable within an allelic series) | 11.4 upbm affinity estimate (log intensity, higher = more binding, comparable within an allelic series) | 10.8 upbm affinity estimate (log intensity, higher = more binding, comparable within an allelic series) | 13.4 upbm affinity estimate (log intensity, higher = more binding, comparable within an allelic series) | –
